In article PMC10726135, “HNF4α isoforms regulate the circadian balance between carbohydrate and lipid metabolism in the liver” one finds binding signal data, which are given here for 43 sequences.

Whole data set: some 18,000 sequences, median “log2 normalized intensity” near 0.36, cut for the highest 2% near 7.3. This excerpt belongs to a sample that is enriched for the highest values.

The experiment concerns the target T1, HNF4alpha8 (COS-7 nuclear extract) (Homo sapiens, UniProt P41235-5 1-452).
T1 sequence: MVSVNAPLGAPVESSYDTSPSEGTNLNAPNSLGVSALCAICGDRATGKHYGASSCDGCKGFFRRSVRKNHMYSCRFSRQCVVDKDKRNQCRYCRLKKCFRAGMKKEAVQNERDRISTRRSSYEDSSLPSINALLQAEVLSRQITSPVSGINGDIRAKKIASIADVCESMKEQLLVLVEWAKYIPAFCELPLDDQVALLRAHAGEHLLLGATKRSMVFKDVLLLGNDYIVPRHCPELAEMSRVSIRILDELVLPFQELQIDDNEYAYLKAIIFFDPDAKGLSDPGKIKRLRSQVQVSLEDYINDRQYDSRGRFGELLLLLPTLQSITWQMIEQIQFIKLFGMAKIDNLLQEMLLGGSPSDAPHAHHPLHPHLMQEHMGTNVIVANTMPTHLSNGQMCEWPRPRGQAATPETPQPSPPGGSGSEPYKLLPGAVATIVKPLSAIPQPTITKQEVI
Description: protein-binding microarray; COS-7 nuclear extract on double-stranded Agilent 4x180k PBM; binding buffer, salt, pH and temperature not given in the material; high values mean tight binding. Particulars: chain copies: 2; label: 3' end of strand 1 on the slide; dsDNA, one strand shown. The essentials:
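Nuclear extracts of COS-7 cells transiently transfected with a human HNF4α isoform were applied to a custom Agilent SurePrint G3 4x180k array bearing ~44,000 double-stranded ~60-nt test sequences, each in quadruplicate. The bound protein was imaged on an Agilent G2565CA scanner at 2-µm resolution. Binding signal is the normalized, background-corrected gProcessedSignal from Agilent software.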
On to “CTTAGAATCGAATTGTGAAACTCAGAATCAGCCTAGGGAGATTAGAGTATCGGTCGA”, for which the binding signal amounted to -0.796 log2 normalized intensity. For “CCTTGGATCTCCTGCACCTGAACTTTGCTCGCCTAGGGAGATTAGAGTATCGGTCGA”, the binding signal is 6.94 log2 normalized intensity. “CTCCTGTTTGTATTCCTTGTCCTTGACCCTGCCTAGGGAGATTAGAGTATCGGTCGA”: the binding signal amounted to 4.96 log2 normalized intensity. With “CCCCCTGTGATTACTTCCACTCTTGCAGATGCCTAGGGAGATTAGAGTATCGGTCGA”, the binding signal was 0.911 log2 normalized intensity. Under “ACTTAAAAGAAGCTACTAGCAAATCTGCCCGCCTAGGGAGATTAGAGTATCGGTCGA” stands -0.288 log2 normalized intensity; under “GTCAGATGACAGAATTGGTCCTGGAACTCAGCCTAGGGAGATTAGAGTATCGGTCGA”, 0.192 log2 normalized intensity; under “CAAGCTTGATCCAGGATCCTTCTTGACCAGGCCTAGGGAGATTAGAGTATCGGTCGA”, 1.18 log2 normalized intensity.

With “AGTGGTTTAAAAACTTATCTTGTGACCTTTGCCTAGGGAGATTAGAGTATCGGTCGA”, the binding signal was determined as 7.47 log2 normalized intensity. Under “CCGCAGTGGGAGAGCAAGGGTCAAGGGTCAGCCTAGGGAGATTAGAGTATCGGTCGA” stands 7.52 log2 normalized intensity; under “GAGGCTCAGACCTGACCTTTGGATTCCCAGGCCTAGGGAGATTAGAGTATCGGTCGA”, 7.11 log2 normalized intensity; under “TTCCTTATCTGGAATTCCTCCTCCTGTTTGGCCTAGGGAGATTAGAGTATCGGTCGA”, 0.85 log2 normalized intensity. Under “CATTTTTCTCTCTTGGACTCTTGGACTCCCGCCTAGGGAGATTAGAGTATCGGTCGA” stands 7.67 log2 normalized intensity; under “GGACTTGATCCAGGGCAAAGGTCATAATTTGCCTAGGGAGATTAGAGTATCGGTCGA”, 7.95 log2 normalized intensity. The value for “GACACTTCCAGCCAAACCAGGTCATGCATTGCCTAGGGAGATTAGAGTATCGGTCGA” was 0.387 log2 normalized intensity. With “CAACTGACATCTGGAAATGTTTGTAGGGACGCCTAGGGAGATTAGAGTATCGGTCGA”, the binding signal was 0.67 log2 normalized intensity. On to “AGCCGTCTGGTAAATTTCTAACACTCCCCAGCCTAGGGAGATTAGAGTATCGGTCGA”, for which the binding signal turned out to be 2.15 log2 normalized intensity.

Consider “GTGACCTTTGACCTCTGGCCTTTGCAGTTAGCCTAGGGAGATTAGAGTATCGGTCGA”, for which the binding signal is 8.79 log2 normalized intensity.

Turning to “AAGCTTCACAAAGGGCTGAGGTTAAAGTCCGCCTAGGGAGATTAGAGTATCGGTCGA”, the binding signal stood at 7.44 log2 normalized intensity.

Consider “GGCAGATATGAAAGAGCCATGGACTGCTGAGCCTAGGGAGATTAGAGTATCGGTCGA”, for which the binding signal was -0.289 log2 normalized intensity.

On to “CTTTCCTGGTGCCTCCTTATCTCCCCAACTGCCTAGGGAGATTAGAGTATCGGTCGA”, for which the binding signal stood at 3.48 log2 normalized intensity. Under “TGGGAGCAAAGGTCAAGAGTTTTAAAGTATGCCTAGGGAGATTAGAGTATCGGTCGA” stands 5.47 log2 normalized intensity; under “CTGTGCAAGCCCCTGACCAAGGGTCATGCTGCCTAGGGAGATTAGAGTATCGGTCGA”, 3.96 log2 normalized intensity. In the case of “GAATGGCCAGAGTTCCTGTGCAAGCCCCTGGCCTAGGGAGATTAGAGTATCGGTCGA”, the binding signal was found to be -0.986 log2 normalized intensity. Turning to “TTTTCCTTTGTTGGTTTTGCCCGAGGTCTGGCCTAGGGAGATTAGAGTATCGGTCGA”, the binding signal is 1.89 log2 normalized intensity. Turning to “CAGGGAGCCCTTATATCCACATGGGTCCAAGCCTAGGGAGATTAGAGTATCGGTCGA”, the binding signal is 3.03 log2 normalized intensity.

For the sequence “CTGCTTGATAGCCATCTGGTGGACTTTGCTGCCTAGGGAGATTAGAGTATCGGTCGA”, the binding signal was found to be 6.09 log2 normalized intensity. The value for “TTGCCCCTTTGACCCTCGGGCCTCCCTAGAGCCTAGGGAGATTAGAGTATCGGTCGA” was 4.81 log2 normalized intensity; that for “AAGAGACTTTGCCCTTTTTTTCTCTCCCCTGCCTAGGGAGATTAGAGTATCGGTCGA” was 3.92 log2 normalized intensity. The value for “CAGGAGTCGGGAGGTAGGGGTGGCGGGTTGGCCTAGGGAGATTAGAGTATCGGTCGA” was 0.403 log2 normalized intensity; that for “CCAATTCACAGAACTCCCTAAGTGGCCTCAGCCTAGGGAGATTAGAGTATCGGTCGA” was 0.0537 log2 normalized intensity. Regarding “ATACCCATTCACATGACCTTTGTCCGTTCCGCCTAGGGAGATTAGAGTATCGGTCGA”, the binding signal is 7.49 log2 normalized intensity. Turning to “TAAGTGTGGGTTTAAGTAAGCCCCCTTCCCGCCTAGGGAGATTAGAGTATCGGTCGA”, the binding signal is 4.85 log2 normalized intensity. In the case of “GCCTCTCTGTGCTGGAACTTGCTTCCTTATGCCTAGGGAGATTAGAGTATCGGTCGA”, the binding signal was determined as 1.37 log2 normalized intensity. With “TTTTGATCAAGGAGGACTTTGGAATGGCAGGCCTAGGGAGATTAGAGTATCGGTCGA”, the binding signal was 4.79 log2 normalized intensity. Turning to “CTGCCTGCTTGGCCTCTCCACTTGGGTATCGCCTAGGGAGATTAGAGTATCGGTCGA”, the binding signal stood at -0.182 log2 normalized intensity. For “CTAGTTCATTAAACATGTTTACTCTGGTCCGCCTAGGGAGATTAGAGTATCGGTCGA”, the binding signal worked out at 1.59 log2 normalized intensity.

For “AGTGACCCTGTCTCTCAGTCTCTGTGGGAGGCCTAGGGAGATTAGAGTATCGGTCGA”, the binding signal is 1.23 log2 normalized intensity. Regarding “GCTCAGCTGGTTGCCCCTTTGACCCTCGGGGCCTAGGGAGATTAGAGTATCGGTCGA”, the binding signal was 7.06 log2 normalized intensity. As to “GTAAGCACAAAGTACAGCTTTTTGTTTGTGGCCTAGGGAGATTAGAGTATCGGTCGA”, the binding signal is 2.02 log2 normalized intensity. In the case of “AGAATGACCAGGAGTTTGGGATCAGACACGGCCTAGGGAGATTAGAGTATCGGTCGA”, the binding signal is 0.332 log2 normalized intensity. Take “GAATTTGGACTTTGCACTAAAAGCCATGAGGCCTAGGGAGATTAGAGTATCGGTCGA”: the binding signal stood at 6.28 log2 normalized intensity.

Turning to “ATTCCTAAGTTCCAAAGGCCATCCACATTCGCCTAGGGAGATTAGAGTATCGGTCGA”, the binding signal amounted to 2.4 log2 normalized intensity. As to “GAGCACTCATTCCTATTCGGTGCTGACCTTGCCTAGGGAGATTAGAGTATCGGTCGA”, the binding signal was 3.97 log2 normalized intensity.
